# Most compounds without a hit are left out; they make up all but 1.8% or so of the library.
# LYPLA2 counter – blocks human lysophospholipase 2, a PME1 counter-screen. O95372. recombinant LYPLA2, FP-Rh probe fluorescence polarization. inhibition, % at 5.9 µM. 320,000 compounds, 0.38% hits. AID 2177;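 active = inhibition above the screen-wide mean plus 3 SD, limit set per campaign, cut at about 26% in these data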;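 also: 0% = LYPLA2 with DMSO and 100% = wells lacking LYPLA2 enzyme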
# Target sequence (O95372 whole entry, looked up): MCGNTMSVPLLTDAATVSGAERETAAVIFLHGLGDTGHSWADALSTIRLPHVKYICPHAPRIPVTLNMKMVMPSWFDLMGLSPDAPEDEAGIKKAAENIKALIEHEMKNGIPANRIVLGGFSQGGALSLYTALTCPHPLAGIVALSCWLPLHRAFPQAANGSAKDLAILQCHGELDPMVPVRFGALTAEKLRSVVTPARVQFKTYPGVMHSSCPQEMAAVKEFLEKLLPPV
# GSTO1 inh – counter-screen for RBBP9 inhibitors: inhibitors of human GSTO1; P78417; AID 1974; recombinant GSTO1, activity-based probe fluorescence polarization; inhibition, % at 5.96 µM; 300,000 compounds, 1.1% hits;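 active = inhibition above the campaign mean inhibition plus 3 SD, cut at about 35% in these data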;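 also: 0% = GSTO1-1 with DMSO and 100% = wells lacking GSTO1-1 enzyme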
# Fam108B inh – Fam108B inhibition, counter-screen for RBBP9 inhibitors. recombinant Fam108B, FP-Rh probe fluorescence polarization. inhibition, % at 9.51 µM. 300,000 compounds, 0.33% hits. AID 1947;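 active = inhibition above the screen mean inhibition plus 3 SD, computed separately per campaign, cut at about 18% in these data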;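 also: inhibitors lower polarization as less probe binds the enzyme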
# LYPLA1 inh – blocks human lysophospholipase 1, a PME1 counter-screen | recombinant LYPLA1, FP-Rh probe fluorescence polarization | inhibition, % at 5.9 µM | AID 2174 | 320,000 compounds, 0.16% hits;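 active = inhibition above the mean of all tested compounds plus 3 SD, set per campaign, cut at about 14% in these data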;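 also: inhibitors block serine hydrolase probe labeling of LYPLA1 so polarization falls; 0% = enzyme with DMSO and 100% = wells lacking LYPLA1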
# Target sequence (O75608 whole entry, looked up): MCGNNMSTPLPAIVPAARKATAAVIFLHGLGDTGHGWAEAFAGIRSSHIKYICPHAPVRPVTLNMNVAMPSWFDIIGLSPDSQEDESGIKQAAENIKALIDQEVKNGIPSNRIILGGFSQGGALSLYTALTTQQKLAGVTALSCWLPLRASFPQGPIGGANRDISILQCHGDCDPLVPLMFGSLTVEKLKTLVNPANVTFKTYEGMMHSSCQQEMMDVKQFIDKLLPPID
# PME-1 inh – PME-1 (human) inhibition | Q9Y570 | recombinant PME-1, FP-Rh probe fluorescence polarization | inhibition, % at 5.9 µM | 320,000 compounds, 0.53% hits;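 active = inhibition above the campaign mean of all compounds plus 3 SD, cut at about 26% in these data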;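 also: competitive labeling of PME-1 active site by serine hydrolase directed probe; 0% = PME-1 with DMSO and 100% = wells lacking PME-1 enzyme; inhibitors block probe labeling so polarization falls and inhibition rises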
# PAD4 FP inh – PAD4 (human) enzyme inhibition; Q9UM07; recombinant PAD4, RCA probe fluorescence polarization; inhibition, % at 6.36 µM; 330,000 compounds, 0.41% hits;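 active = percent inhibition above a cutoff equal to the mean of all tested compounds plus 3 SD, cut at about 15% in these data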;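 also: 0% = PAD4 with RCA probe and DMSO and 100% = probe without PAD4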
# PAD4 FP conf – confirmation of human PAD4 inhibitors; recombinant PAD4, RCA probe fluorescence polarization; shares compounds with PAD4 FP inh; 1,200 compounds, 28% hits; AID 488796; inhibition, % at 6.36 µM;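 active = mean inhibition across replicates above the hit cutoff set by the earlier primary screen, cut at about 15% in these data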;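 also: inhibitors block active-site labeling by the probe so polarization falls; 0% = PAD4 with probe and DMSO and 100% = probe without PAD4 enzyme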
# An asterisk follows results filed as active; . = no result given.
SMILES,LYPLA2 counter,GSTO1 inh,Fam108B inh,LYPLA1 inh,PME-1 inh,PAD4 FP inh,PAD4 FP conf
O=S(=O)(NC1=NCCCCC1)c1ccc(Cl)cc1Cl,0,.,.,-2,-3,1,.
Cc1ccc(CS(=O)Cc2ccc(C(=O)N3CCN(C4CCCCC4)CC3)o2)cc1 (centres undefined),3,0,0,3,-1,-5,.
COc1cccc(COc2ccc3c(C)c(Cc4ccccc4)c(=O)oc3c2)c1,8,1,-5,0,-6,3,.
CCc1ccc2[nH]c(=O)c(CN(CCN(CC)CC)C(=S)NCc3ccco3)cc2c1,5,-1,-3,3,-5,-2,.
CCOc1ccc2[nH]c(SCC(=O)OC)c([N+](=O)[O-])c2c1,-4,8,-1,-1,2,35*,38*
CS(=O)(=O)N1N=C(c2cccs2)CC1c1ccccc1 (centres undefined),5,1,-1,0,-2,30*,2
COc1ccccc1C(=O)Nc1nc2ccccc2s1,-6,-16,0,-4,-37,0,.
CCCC(=O)N(Cc1cc(=O)[nH]c2ccccc12)c1ccc(C)cc1,-2,-15,-1,1,5,23*,27*
O=C(NCCC1=CCCCC1)C1CCN(S(=O)(=O)c2cccc(C(F)(F)F)c2)CC1,3,.,.,-1,1,-1,.
COc1ccc(CCn2c(C)cc(C(=O)CSc3nc(N)cc(=O)[nH]3)c2C)cc1,-7,-14,0,-7,-15,30*,9
O=C(COC(=O)c1ccc2ncsc2c1)Nc1ccccc1Br,5,.,.,0,-4,3,.
Nc1c(C(=O)N2CCCCCC2)oc2ccccc12,2,-2,2,-2,-1,2,.
CCn1nnnc1SCC(=O)N(C)C1CCS(=O)(=O)C1 (centres undefined),3,.,.,2,2,16*,-4
COc1ccccc1C(=O)Nc1nc(-c2ccc(S(=O)(=O)N3CCOCC3)cc2)cs1,-28,-32,-19,-14,-29,40*,41*
CC1CC(C)(C)N2C(=O)C3(Nc4ccccc4S3)c3cccc1c32 (centres undefined),2,4,2,1,5,23*,28*
O=[N+]([O-])c1cc(Br)c(Nc2ccccc2)c([N+](=O)[O-])c1,13,13,4,8,18,18*,20*
C[C@@H]1CN([C@H](C)CO)C(=O)c2cc(NC(=O)c3ccncc3)ccc2O[C@@H]1CN(C)C(=O)Nc1ccccc1,.,.,.,.,.,-5,.
CCCC1C2CN(C(C)C)CC=C2C(C#N)=C(N)C1(C#N)C#N (centres undefined),8,-3,1,3,5,25*,12
O=C(O)CCC(=O)Nc1ccc(SSc2ccc(NC(=O)CCC(=O)O)cc2)cc1,-8,18,-9,-3,-5,56*,50*
O=C(NCCO)Nc1ccc2nsnc2c1,5,2,0,8,5,1,.
COc1ccc(NC(=S)Nc2ccc3nc(C)c(C)nc3c2)cc1,6,-1,2,3,9,-4,.
Cc1cccc(CN2CCN(C(=O)c3cccc4ccccc34)CC2)c1,-2,6,-1,-3,7,6,.
COc1ccc(C(=O)OCC(=O)c2c(N)n(C)c(=O)n(C)c2=O)cc1OC,3,0,-1,1,-8,0,.
CCOC(=O)C1=C(O)c2ccccc2C(=O)/C1=C\c1ccc(CC)cc1,4,31,3,0,6,-42,.
N#CCSc1nc2cc(C(=O)N3CCC(C(N)=O)CC3)ccc2c2nc3ccccc3n12,4,1,-1,2,2,22*,25*
SMILES,LYPLA2 counter,GSTO1 inh,Fam108B inh,LYPLA1 inh,PME-1 inh,PAD4 FP inh,PAD4 FP conf
NC(=S)NNc1cccc2cccnc12,1,62*,7,2,11,29*,5
CS(=O)(=O)c1ccc(C(=O)Nc2cccc(-c3nc4ccccc4[nH]3)c2)cc1,-21,-14,-8,-17,-26,28*,13
CC1(C)Cc2c(c(-c3ccco3)[nH]c(=O)c2C#N)CS1,7,18,2,2,0,26*,5
CCC(C)CCN1CCN=C1Nc1ccccc1 (centres undefined),-1,4,0,3,3,-2,.
CS(=O)(=O)c1cccc(C(=O)Nc2cccc(-c3nc4ccccc4[nH]3)c2)c1,-22,-23,-8,-18,-22,20*,16*
Oc1cc(O)cc(/C=C/c2ccc(O)c(O)c2)c1,-10,34,-11,-7,-18,0,.
COc1cc(C2C(C#N)=C(N)Oc3n[nH]c(-c4cccnc4)c32)ccc1OCC(N)=O (centres undefined),-2,14,-1,3,4,21*,5
CC1=NN(c2ccc(C)c(C)c2)C(=O)/C1=C/c1ccc2c(c1)n(C)c(=O)n2C,0,37*,1,-2,0,48*,5
Cc1ccc(S(=O)(=O)N(CC(=O)Nc2cc(C)ccc2C)C(=O)N2CCN(C)CC2)cc1,2,10,1,1,0,4,.
CCN(c1ccccc1)S(=O)(=O)c1ccc(Cl)c(NC(=O)CSc2ncn[nH]2)c1,-4,1,0,2,16,3,.
CC(C)CCn1c(=O)c(C(=O)N/N=C/c2cccc(F)c2)c(O)c2ccccc21,-8,5,1,-2,2,0,.
Cc1nnc(N/N=C/c2cccc(C(F)(F)F)c2)n1N,-4,17,1,0,-4,35*,-1
O=C1/C(=C\c2cc([N+](=O)[O-])ccc2O)SC(=S)N1Cc1ccc(Cl)cc1,-148,-162,-164,-52,-340,-106,.
Fc1ccccc1/C=N/Nc1nn[nH]n1,-3,3,-4,0,7,3,.
COc1ccc(N(CC(=O)NCCSC2CCCCC2)S(=O)(=O)c2ccc(C)cc2)cc1,0,-3,0,5,0,-6,.
CCC(Sc1nc(C)cc(C)n1)C(=O)NC1=NN=C(c2ccc(C)cc2)CS1 (centres undefined),7,-11,-1,2,0,66*,55*
CC(Sc1nccn1C)C(=O)c1ccc(Br)cc1 (centres undefined),-8,3,2,-2,-5,-3,.
N#Cc1cc([N+](=O)[O-])ccc1N1CCN(c2ccccc2O)CC1,15,8,3,1,5,-2,.

# Bioassay records deposited in PubChem BioAssay by The Scripps Research Institute Molecular Screening Center.
